# Assay outcomes: PubChem, National Center for Advancing Translational Sciences (NCATS)
# MCF10A rerep: induces DNA re-replication in MCF 10a normal breast cells. MCF 10A DNA re-replication, Hoechst nuclear intensity, 48 h. AID 624296. hit rate 2.9% among 350,000. Potency, µM (top dose mostly 46.1 µM), without a hit: at the top dose activity, positive = re-replication, most hits filed as activators; also: % of control where 0% means no effect; nearly all actives have a fitted effect of over 50% in size
# KB-3-1 cytotox: KB-3-1 parental cell cytotoxicity. KB-3-1 viability, CellTiter-Glo ATP luminescence, 72 h. Potency, µM (top dose mostly 46.1 µM), most hits filed as cytotoxic. hit rate 1.4% among 400,000; also: % is scaled to controls: 0 for no effect and ±100 for the full control effect; nearly all actives have a fitted effect of over 60% in size
#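 Cytotoxicity in the drug-sensitive parental line KB-3-1 was scored as loss of CellTiter-Glo luminescence following 72 h incubation with compound. Values come from curve fitting of normalized concentration-response data.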
# ELG1 repair inh: blocks ELG1-dependent DNA repair in HEK293T cells; Potency, µM (top dose mostly 46.1 µM), for the others: at the highest dose activity change, negative = inhibition, hits mostly inhibitors; hit rate 2.3% among 330,000; AID 504467; HEK293T ELG1-luciferase reporter, luminescence, 16 h; DNA damage induced by 5-fluorouridine; also: % is scaled to controls: 0 for no effect and ±100 for the full control effect; nearly all actives have a fitted effect of over 55% in size
#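 HEK293T cells expressing luciferase-tagged ELG1 (2,000/well) received 5-Fluorouridine plus compound or DMSO for 16 hr at 37 °C. Luciferase was read by ONE-Glo luminescence after 30 min at room temperature.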
# SW480 rerep: inducers of DNA re-replication in SW480 colon cancer cells; Potency, µM (doses to about 46.1 µM), inactives show at the highest dose re-replication activation, usual class: activators; hit rate 1.8% among 340,000; SW480 DNA re-replication, Hoechst DNA content imaging, 48 h; AID 624297; also: % of control where 0% means no effect; nearly all actives have a fitted effect of over 55% in size
#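 250 cells/well; 23 nL cpd via pin tool; 48 hr, 37 C, 5% CO2; Hoechst 40 min; imager read of total nuclear intensity, ex 405/em 500-530 nm.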
# KB-V1 cytotox: KB-V1 MDR subline cytotoxicity | hit rate 3.4% among 400,000 | AID 1347076 | Potency, µM (top dose mostly 46.1 µM), hits mostly cytotoxic | KB-V1 MDR cells viability, CellTiter-Glo, 72 h; also: % is scaled to controls: 0 for no effect and ±100 for the full control effect; nearly all actives have a fitted effect of over 60% in size
#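 Following 72 h at 37 degrees C with compound, KB-V1 cell viability was read by CellTiter-Glo luminescence, medium being phenol-red-free DMEM plus 10% FBS; concentration-response parameters came from normalized, curve-fitted qHTS data.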
# * = called active by the depositor; i = inactive; ? = inconclusive; nt = not tested or not shown; [ ] = another dose, or the depositor's remark. Most compounds without a hit are left out; they make up all but 8.1% or so of the library. Calls follow the shape of the dose curve; as a rule, active = well fitted curve in the direction sought with a large enough effect; inconclusive = small, poorly fitted or top-dose-only effect, or another doubt; inactive = no such curve, though single readings can be large; an effect the other way counts as inactive or inconclusive. Potency is read from the fitted curve at half-maximal effect.
SMILES,MCF10A rerep,KB-3-1 cytotox,ELG1 repair inh,SW480 rerep,KB-V1 cytotox
O=C(NCCCN1CCCC1=O)c1cc(S(=O)(=O)N2CCOCC2)c(Cl)cc1Cl,-0.9%,i,15.0%,4.61µM*,i
COc1ccc(-c2c(C(=O)O)nc3ccccc3c2C(=O)O)cc1,-3.3%,i,1.8%,0.6%,i
C/C(=N\NC(=O)c1c(Br)c(C)nn1C)c1ccc(NC(=O)c2ccoc2C)cc1,13.1%,i,0.9%,-189.3%,i
CCOC(=O)c1cc(-c2ccc(OC)cc2)nc2c1c(C)nn2CCC#N,?,i,3.66µM*,6.3%,?
CCCOc1ccc(OCC(=O)c2[nH]c(C)c(C(C)=O)c2C)cc1,46.8%,?,0.9%,16.7%,2.91µM*
COc1ccc(NC(=O)N2CCN(c3nc(-c4cccc(OC)c4)cs3)CC2)cc1,?,?,18.4µM*,-4.9%,11.6µM*
COC1CCCN(C(=O)c2ccc3oc(Cc4ccc(Cl)cc4)nc3c2)C1 (stereo unspecified),8.5%,i,-7.2%,-5.0%,2.59µM*
CCOCCCNC(=S)NCCCNc1nc2c(C)cc(C)cc2cc1C#N,-16.6%,i,-0.9%,-6.2%,i
O=C(Nc1ccc(N2CCOCC2)c(S(=O)(=O)Nc2ccccc2Cl)c1)c1ccc(=O)[nH]n1,8.8%,?,nt,-9.8%,i
Cc1cccc(C#N)c1NC1=CC(=O)CC(C)(C)C1,-1.2%,i,9.8%,2.7%,i
C=CC[C@@H](CC(=O)N[C@H](CO)Cc1ccccc1)C(=O)N[C@H](C)COC(=O)[C@@H](CC=C)CC(=O)OC(C)(C)C,5.7%,i,-1.9%,-1.4%,i
Clc1ccc2c(c1)-c1ccccc1C1=NCCN12,nt,10.3µM*,nt,nt,8.2µM*
Cc1cc(N2C(=O)CC(C(C)c3ccccc3)C2=O)no1 (stereo unspecified),-24.1%,i,-9.7%,-0.6%,i
CC(=O)Nc1c2c(nn1-c1ccccc1C)CSC2,-0.2%,i,6.2%,1.9%,i
C=CCn1c(O)c(C(CC)=Nc2ccccc2NC(=O)CC)c(=O)[nH]c1=O,7.3%,i,14.9%,-2.7%,i
CC(=O)Nc1ccc2nc(C3CC3)n(Cc3ccc(Cl)cc3)c(=O)c2c1,?,i,?,-73.0%,i
O=C(c1cnn2c(-c3ccccc3)cc(-c3ccccc3)nc12)N1CCN(Cc2ccccc2)CC1,?,?,nt,18.4µM*,i
Nc1cc(Nc2ccccc2)ccn1,7.3%,i,-10.8%,-3.6%,i
CC(C)CCOC(=O)C[N+](C)(C)CCOC1CC2CCC1(C)C2(C)C (stereo unspecified),16.4µM*,i,?,-1.2%,i
CCn1c(=O)c2cc(S(=O)(=O)NCc3ccccc3)ccc2n(CC)c1=O,12.7%,i,-18.5%,-0.7%,14.6µM*
O=C(C1=C[C@H](c2ccc3c(c2)OCO3)C[C@H](OCCCCO)O1)N1CCN(Cc2ccc3c(c2)OCO3)CC1,-2.2%,i,?,6.6%,i
CN(C)CCNC(=O)c1cc2c(s1)-c1ccc(Cl)cc1SC2,20.6µM*,?,?,?,i
CCC1=Nc2cc(C(=O)NCCCOC)ccc2Sc2ccc(Br)cc21,nt,0.82µM*,nt,nt,?
CCOC(=O)N1CN(C(=O)OCC)CN(C(=O)OCC)C1,0.2%,i,17.9%,-4.1%,i
COc1ccc([N+](=O)[O-])cc1NC(=O)C(C)Sc1ccccc1 (stereo unspecified),-5.5%,i,1.6%,nt,i
SMILES,MCF10A rerep,KB-3-1 cytotox,ELG1 repair inh,SW480 rerep,KB-V1 cytotox
COC(=O)c1sc(-c2ccc(C(C)(C)C)cc2)cc1NC(=O)c1ccccc1C(=O)O,?,i,?,2.0%,i
CCCOCc1ccc(O)c2ncccc12,17.6%,?,7.3µM*,5.8µM*,?
Cc1c(Cl)c(C(F)(F)F)nn1CC(=O)NN,3.7%,i,-6.6%,-22.0%,i
O=C1/C(=C/c2c[nH]c3ccccc23)CCC/C1=C\c1c[nH]c2ccccc12,20.6µM*,?,-21.2%,?,?
Cc1nc2cc(-c3ccccc3)sc2c(=O)n1N,0.3%,3.66µM*,?,-11.6%,i
CC(=O)c1c(C)[nH]c(C(=O)COc2cc(C)cc(C)c2)c1C,20.8%,i,-15.3%,1.1%,2.59µM*
O=C1NC[C@H](Cc2ccc(O)cc2)N(C[C@@H]2CCCN2C[C@H](Cc2ccccc2)N2C[C@H](Cc3ccccc3)N(CC3CCCCCC3)C(=O)C2=O)C1=O,nt,i,nt,nt,i
O=C(Nc1ccccc1Oc1ccccc1)c1cccc([N+](=O)[O-])c1,9.8%,i,-19.5%,-2.9%,18.4µM*
CCOc1ccc(C(=O)NCC(=O)NCCSc2ccc(Br)cc2)cc1OCC,1.6%,i,nt,-5.8%,3.66µM*
O=C(CSc1ncc(-c2ccccc2)[nH]1)Nc1ccccc1,?,i,0.1%,-0.4%,i
COC(=O)c1ccccc1NC(=S)N(Cc1ccc2c(c1)OCO2)Cc1cc2ccc(C)cc2[nH]c1=O,0.2%,i,5.8µM*,5.1%,i
CCOC(=O)c1cnc(-n2nc(C)cc2C)nc1NCCc1ccccc1,?,i,?,13.8%,0.731µM*
CCCCCCCCCCCCCCCCn1cc[n+](C)c1,20.6µM*,4.11µM*,7.3µM*,?,i
C#CCOCCOCCOCCNc1nc(N2CCN(C(=O)CCCCCCCCCCNC(=O)[C@H](CCCCN)n3cc(C[C@@H](C)CC)nn3)CC2)nc(N2CCN(C(=O)CCCCCCCCCCNC(=O)[C@H](CCCCN)n3cc(C[C@@H](C)CC)nn3)CC2)n1,18.4µM*,?,nt,-7.6%[9.22 µM],?
O=S(=O)(Nc1ccc(-c2csc(-c3ccccc3)n2)cc1)c1ccc(F)cc1,16.4µM*,?,21.0%,11.5%,?
COc1cc(OC)c(OC)cc1/C=C/c1ccc2ccccc2[n+]1C,nt,13µM*,nt,nt,i
CC(C)CNC(=O)CN1C(=O)NC(Cc2c[nH]c3ccccc23)C1=O (stereo unspecified),-2.0%,i,0.9%,-1.0%,i
COc1ccc(S(=O)(=O)N(C(=O)c2ccncc2)c2ccc3oc4c(c3c2)CCCC4)cc1,3.26µM*,?,?,?,?
c1ccc2c(C(c3nnnn3-c3ccc4c(c3)OCCO4)N3CCCC3)ccnc2c1 (stereo unspecified),nt,i,nt,nt,i
COc1cc(NC(=O)c2cccs2)c(C(=O)OCC(=O)NC(=O)NC(C)(C)C)cc1OC,0.9%,i,6.4%,-8.3%,i
O=C(COc1ccc([N+](=O)[O-])cc1Cl)N1CCc2ccccc21,-2.6%,i,?,25.1%,?
COC1OC(CO)C(OC2OC(C(=O)O)C(OC3OC(COS(=O)(=O)O)C(OC4OC(C(=O)O)C(OC5OC(CO)C(OC6OC(C(=O)O)C(OC7OC(COS(=O)(=O)O)C(OC8OC(C(=O)O)=C[C@H](O)C8OS(=O)(=O)O)C(O)C7NC(C)=O)[C@@H](O)C6O)C(O)C5NC(C)=O)[C@@H](O)C4O)C(O)C3NC(C)=O)[C@@H](O)C2O)C(O)C1NC(C)=O (stereo partly specified),-5.4%,nt,nt,0.3%,nt
Cc1ccc2nc3c(c(C(=O)OC4CCOC4=O)c2c1)CCCC3 (stereo unspecified),-0.6%,i,-1.0%,-5.0%,i
O=C(c1cc(-c2ccc(Cl)s2)nc2ccccc12)N1CCCC1,?,i,nt,-2.8%,?
